The text below walks through data of PubChem BioAssay (NCATS).

Values without a mark were called inactive. Inconclusive results are not listed. Active and inactive are the calls of the source. Unless noted, the call rests on the fitted dose curve; in most records, active means well fitted curve in the direction sought with a large enough effect; inconclusive means small, poorly fitted or top-dose-only effect, or another doubt; inactive means no such curve, though single readings can be large; an effect the other way counts as inactive or inconclusive. A value given as a limit tells only on which side of the number the result lay.

In assay [1] the target is Lysosomal acid glucosylceramidase (Homo sapiens) (UniProt P04062). Description: Glucocerebrosidase-p2 (AID 348; in the data active means potency below about 10 µM; further: potency means the concentration at half of the fitted maximal effect). The conditions noted are these: purified GBA, blue fluorogenic substrate, 40 min. Summed up:
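Normal human glucocerebrosidase (0.2 nM) with blue fluorogenic substrate (80 uM final) in citrate/phosphate pH 5.9 with 10mM sodium taurocholate, 0.01% tween-20; 40 min RT, NaOH/glycine stop; fluorescence Ex 365/Em 440; AC50 from a titration from 0.6 nM upwards.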

Assay [2] can be described thus: AP1 Signaling Pathway (AID 357; active means well fitted curve in either direction with a large enough effect, not every such curve was filed as active;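 further: ME-180 reporter cells stimulated with EGF at its EC50 level; on the % scale 0 is the no-effect control and ±100 the full control effect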). The conditions noted are these: ME-180 AP-1-bla reporter, EGF-induced, beta-lactamase ratio, 5 h; at 7.69 µM (top of the series) unless noted. The gist of the method: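 Modulation of EGF-driven AP-1 transcription was assessed with a beta-lactamase reporter in ME-180 cells. Compound and EC50 EGF were co-incubated 5 hours at 37 °C before 2.5-hour CCF4 loading at room temperature and dual-emission reading.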

For assay [3], the target named is Cytochrome P450 1A2 (Homo sapiens) (UniProt P05177). The experiment in a line: p450-cyp1a2 (AID 410; calls by dose curve; further: potency means the concentration at half of the fitted maximal effect). The following applies: recombinant CYP1A2, luciferin-ME demethylation, luminescence; series mostly up to 57 µM. The gist of the method: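 20nM CYP1A2, 100uM Luciferin-ME (=Km), 100mM KPO4; cpd 10 min RT; +NADPH regen, 60 min RT; stop/detect 20 min; luminescence. Normalized to furafylline 57 uM = full inhibition.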
Cytochrome P450 1A2 (Homo sapiens), sequence (P05177 whole entry, looked up): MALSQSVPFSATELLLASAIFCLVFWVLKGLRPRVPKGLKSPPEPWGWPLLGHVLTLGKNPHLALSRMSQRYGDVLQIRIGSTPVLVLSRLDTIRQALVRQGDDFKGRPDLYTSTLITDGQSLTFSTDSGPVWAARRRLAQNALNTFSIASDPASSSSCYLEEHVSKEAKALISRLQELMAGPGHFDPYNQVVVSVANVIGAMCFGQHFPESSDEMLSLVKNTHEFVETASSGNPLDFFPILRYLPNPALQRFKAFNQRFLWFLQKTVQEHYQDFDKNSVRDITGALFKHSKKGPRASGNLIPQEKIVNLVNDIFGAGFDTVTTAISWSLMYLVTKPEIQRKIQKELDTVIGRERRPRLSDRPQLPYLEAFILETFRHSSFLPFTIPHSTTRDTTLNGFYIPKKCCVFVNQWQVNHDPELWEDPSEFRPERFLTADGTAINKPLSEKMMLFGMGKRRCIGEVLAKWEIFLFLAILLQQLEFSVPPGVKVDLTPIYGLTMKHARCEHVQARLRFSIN

A short description of assay [4]: NFAT Signaling Pathway (AID 444; active means well fitted curve in either direction with a large enough effect, not every such curve was filed as active;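 further: carbachol stimulus at about its EC50 of 1 µM final; on the % scale 0 is the no-effect control and ±100 the full control effect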). The following applies: Jurkat NFAT-bla M1, carbachol, beta-lactamase ratio, 5 h; at 7.69 µM (top of the series) unless noted. Summed up: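 Jurkat cells with NFAT-driven β-lactamase reporter and co-expressed M1 receptor, stimulated with carbachol (final 1 uM, ~EC50), compound titration, 5 h at 37 °C. CCF4 loaded 1 h at RT; 460/530 nm ratio gave %activity and AC50.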

Assay [5] can be described thus: Stat Signaling Pathway (AID 446; active means well fitted curve in either direction with a large enough effect, not every such curve was filed as active;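 further: ME-180 cervical cancer cells given 40 pM IL-6 alongside compound; SIE-controlled beta-lactamase reporter measured as 460/530 nm FRET emission ratio; on the % scale 0 is the no-effect control and ±100 the full control effect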). The following applies: ME-180 (cervical carcinoma) SIE beta-lactamase reporter, IL-6 stimulated, 5 h; at 7.69 µM (top of the series) unless noted. The gist of the method:
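Emission at 460 and 530 nm (excitation 405 nm) reports SIE-controlled beta-lactamase in ME-180 cells. Cells received compound with 40 pM IL-6 for 5 hrs at 37 C; data scaled between 300 pM IL-6 and 125 nM JAK-inhibitor controls.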

For assay [6], the target named is Glucocorticoid receptor (Homo sapiens) (UniProt P04150). Description: GR-GFP Redistribution (AID 450;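 active means compounds whose dose series gives a full or clear partial fitted curve of increased nuclear translocation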; further: potency means the concentration at half of the fitted maximal effect). The following applies: U2OS GR-GFP nuclear translocation, laser cytometry, 2 h.
Glucocorticoid receptor (Homo sapiens), sequence (P04150 whole entry, looked up, the tested form may be a part): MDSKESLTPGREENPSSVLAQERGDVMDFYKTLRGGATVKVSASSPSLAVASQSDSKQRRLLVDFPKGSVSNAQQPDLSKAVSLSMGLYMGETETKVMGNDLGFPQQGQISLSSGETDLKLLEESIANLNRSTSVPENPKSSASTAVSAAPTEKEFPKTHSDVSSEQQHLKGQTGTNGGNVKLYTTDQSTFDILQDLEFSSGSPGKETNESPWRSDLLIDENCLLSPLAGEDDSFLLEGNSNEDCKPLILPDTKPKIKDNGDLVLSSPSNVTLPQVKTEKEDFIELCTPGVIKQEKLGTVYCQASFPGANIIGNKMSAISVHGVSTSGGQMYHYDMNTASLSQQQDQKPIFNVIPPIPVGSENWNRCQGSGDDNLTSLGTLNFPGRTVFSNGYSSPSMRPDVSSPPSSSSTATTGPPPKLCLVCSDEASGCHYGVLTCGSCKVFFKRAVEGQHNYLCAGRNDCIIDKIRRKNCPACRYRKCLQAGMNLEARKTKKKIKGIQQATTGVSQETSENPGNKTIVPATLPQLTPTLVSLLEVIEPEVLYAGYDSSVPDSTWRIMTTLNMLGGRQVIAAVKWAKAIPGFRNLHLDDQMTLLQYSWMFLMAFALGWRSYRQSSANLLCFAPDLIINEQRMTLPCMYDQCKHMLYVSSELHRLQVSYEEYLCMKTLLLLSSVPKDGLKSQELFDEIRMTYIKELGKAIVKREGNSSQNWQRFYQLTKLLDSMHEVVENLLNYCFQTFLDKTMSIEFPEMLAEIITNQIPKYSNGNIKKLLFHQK
The target is the same in assay [7]. The experiment in a line: GR-EFC Redistribution (AID 451; calls by dose curve; further: potency means the concentration at half of the fitted maximal effect). The conditions noted are these: CHO-K1 GR-EFC translocation, beta-gal luminescence, 2 h. Summed up: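 CHO-K1 cells expressing nuclear EA and GR-ED fragments of b-gal; compounds titrated up to 46 uM final, 2 h at 37 C. GR nuclear translocation read as complemented b-gal luminescence after 1 h RT detection.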

Assay [8] deals with Mitogen-activated protein kinase 10 (Mus musculus) (UniProt Q61831). Description: JNK3 AlphaScreen Assay (AID 530; active means well fitted curve in either direction with a large enough effect, not every such curve was filed as active;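 further: kinase came from lysate of stimulated human HepG2 cells; signal reports phosphorylation of biotinylated GST-cJun 1-79 at Ser73 with 10 µM ATP; on the % scale 0 is the no-effect control and ±100 the full control effect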). The conditions noted are these: JNK3 lysate, c-Jun phosphorylation; series mostly up to 57.1 µM. Summed up: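 HepG2 lysate (IL-1b/TNFa pre-activated) + biotin-GST-cJun 1-79 + anti-pSer73 cJun; cpd titration, 15 min RT; ATP 10 uM start; Tris pH 7.6, MgCl2, DTT, vanadate; beads in EDTA buffer; AlphaScreen.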
For orientation: Alpha assays give light when donor and acceptor beads are brought close together.

The target of assay [9] is 3',5'-cyclic-AMP phosphodiesterase 4B (Homo sapiens) (UniProt Q07343). Description: qHTS Assay for Inhibitors of PDE-IV (AID 607; active means well fitted activation curve with a large enough effect in the main read-out, with a control signal flat, not every such curve was filed as active; further: % of control where 0% means no effect). The following applies: HEK293 ACTOne CNG channel cells, membrane potential fluorescence; series mostly up to 22.9 µM. Summed up: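 The readout is membrane depolarisation from a cAMP-sensing CNG channel, detected with a potential dye at ex 535/em 590. Cells were HEK293-derived (endogenous PDE-IV) at 1000 cells/well, titrated up to 22.9 uM final.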
3',5'-cyclic-AMP phosphodiesterase 4B (Homo sapiens), sequence (Q07343 whole entry, looked up): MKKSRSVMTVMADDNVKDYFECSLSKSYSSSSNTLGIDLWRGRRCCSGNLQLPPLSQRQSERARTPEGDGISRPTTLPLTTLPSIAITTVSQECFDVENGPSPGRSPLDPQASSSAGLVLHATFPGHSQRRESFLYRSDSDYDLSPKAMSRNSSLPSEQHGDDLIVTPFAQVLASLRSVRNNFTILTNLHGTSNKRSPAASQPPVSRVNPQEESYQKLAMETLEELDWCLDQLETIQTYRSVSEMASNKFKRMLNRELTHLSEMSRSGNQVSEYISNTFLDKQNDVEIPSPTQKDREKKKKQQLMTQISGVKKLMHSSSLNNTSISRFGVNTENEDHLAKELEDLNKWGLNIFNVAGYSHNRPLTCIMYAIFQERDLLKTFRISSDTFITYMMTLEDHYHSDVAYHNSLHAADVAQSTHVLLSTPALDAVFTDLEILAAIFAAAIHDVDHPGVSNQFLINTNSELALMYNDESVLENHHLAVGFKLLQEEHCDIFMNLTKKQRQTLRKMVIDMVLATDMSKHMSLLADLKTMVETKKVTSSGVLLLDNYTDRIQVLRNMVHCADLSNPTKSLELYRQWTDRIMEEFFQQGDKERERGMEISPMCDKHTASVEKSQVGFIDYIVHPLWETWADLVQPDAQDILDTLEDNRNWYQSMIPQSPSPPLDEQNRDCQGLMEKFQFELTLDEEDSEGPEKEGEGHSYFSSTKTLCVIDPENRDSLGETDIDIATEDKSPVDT

The target of assay [10] is Cytochrome P450 3A4 (Homo sapiens) (UniProt P08684). Description: qHTS Assay for Activators of Cytochrome P450 3A4 (AID 885). Further: nearly all actives have a fitted effect of over 65% in size. The following applies: recombinant CYP3A4, Luciferin-PPXE luminescence, 60 min; series mostly up to 57.1 µM. The gist of the method:
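Activators are scored by enhanced luminescence from CYP3A4 conversion of luciferin-PPXE (25uM, equal to KM) to luciferin, after 60 min at RT with an NADPH-regenerating system.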
For orientation: In qHTS, concentration-response curves come from the screen itself.

The target in assay [11] is Dual specificity protein kinase CLK4 (Homo sapiens) (UniProt Q9HAZ1). The experiment in a line: qHTS Assay for Inhibitors of CDC-like Kinase 4 (Kinase-Glo Assay) (AID 1770). Further: nearly all actives have a fitted effect of over 65% in size. Further: potency means the concentration at half of the fitted maximal effect. The conditions noted are these: recombinant Clk4, Kinase-Glo ATP depletion luminescence; series mostly up to 66.7 µM. The gist of the method:
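Recombinant human Clk4 (25 nM) phosphorylated RS repeat peptide (100 uM) with 1 uM ATP in Tris pH 7.5/MgCl2/EGTA/DTT/Triton buffer for 4.5 h at room temperature. Residual ATP was quantified by Kinase-Glo luciferase luminescence.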

The target is the same in assay [12]. Description: qHTS Assay for Inhibitors of CDC-like Kinase 4 (ADP-Glo Assay) (AID 1771). Further: nearly all actives have a fitted effect of over 70% in size. Further: potency means the concentration at half of the fitted maximal effect. The following applies: recombinant CLK4, ADP-Glo luminescence; series mostly up to 80 µM. The gist of the method:
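25 nM Clk4, 100 uM RS peptide, 1 uM ATP (final); 2 mM MgCl2, 0.5 mM EGTA, 2.5 mM DTT, 0.01% Triton X-100; 1 hr RT. ADP-Glo readout: ATP depletion 45 min, conversion/luciferase 30 min, luminescence.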

For assay [13], the target named is Ubiquitin carboxyl-terminal hydrolase 1 (Homo sapiens) (UniProt O94782). Description: Inhibitors of USP1/UAF1: Pilot qHTS (AID 504865).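 Further: rhodamine fluorescence freed from ubiquitin-rhodamine substrate followed over time; top concentration of the series differs between compounds; on the % scale 0 is the no-effect control and ±100 the full control effect; nearly all actives have a fitted effect of over 35% in size.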 The conditions noted are these: purified USP1/UAF1, Ub-rhodamine cleavage fluorescence; series mostly up to 54.9 µM. The gist of the method: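 USP1/UAF1 complex (1nM) preincubated with compound 15 min at room temperature, then Ub-Rho substrate (150nM final) added. Fluorescence read kinetically at 480/540 nm, 6 reads every 60 seconds. Buffer: 50mM HEPES pH 7.8, 0.5mM EDTA, 0.1 mg/ml BSA, 1mM TCEP, 0.01% Tween-20.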
Ubiquitin carboxyl-terminal hydrolase 1 (Homo sapiens), sequence (O94782 whole entry, looked up): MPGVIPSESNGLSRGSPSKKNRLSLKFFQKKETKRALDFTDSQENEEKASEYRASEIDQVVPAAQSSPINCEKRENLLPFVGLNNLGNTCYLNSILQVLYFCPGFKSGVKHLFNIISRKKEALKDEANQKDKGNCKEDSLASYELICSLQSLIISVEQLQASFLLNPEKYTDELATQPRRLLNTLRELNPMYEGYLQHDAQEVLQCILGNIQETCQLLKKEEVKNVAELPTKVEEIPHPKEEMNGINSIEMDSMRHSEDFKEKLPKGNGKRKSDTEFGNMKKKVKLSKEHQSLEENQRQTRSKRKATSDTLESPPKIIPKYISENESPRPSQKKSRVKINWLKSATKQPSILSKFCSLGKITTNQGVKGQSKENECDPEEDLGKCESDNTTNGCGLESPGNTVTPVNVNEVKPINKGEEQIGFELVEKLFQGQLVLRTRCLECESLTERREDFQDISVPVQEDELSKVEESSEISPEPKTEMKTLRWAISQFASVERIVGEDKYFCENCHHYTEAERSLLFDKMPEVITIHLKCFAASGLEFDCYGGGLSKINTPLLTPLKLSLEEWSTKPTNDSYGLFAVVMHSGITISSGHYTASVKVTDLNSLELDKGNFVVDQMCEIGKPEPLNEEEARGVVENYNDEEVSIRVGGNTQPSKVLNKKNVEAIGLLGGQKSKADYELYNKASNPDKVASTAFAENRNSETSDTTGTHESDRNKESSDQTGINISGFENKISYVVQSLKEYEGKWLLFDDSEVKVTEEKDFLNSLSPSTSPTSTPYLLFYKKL

Assay [14] in a line: Primary qHTS for small molecule stabilizers of the endoplasmic reticulum resident proteome: Secreted ER Calcium Modulated Protein (SERCaMP) assay (AID 1508630). Further: on the % scale 0 is the no-effect control and ±100 the full control effect. The conditions noted are these: SH-SY5Y GLuc-SERCaMP (Gaussia luciferase released on ER calcium loss) secretion, thapsigargin, luminescence; series mostly up to 38.4 µM. The gist of the method:
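The SH-SY5Y reporter protocol was run at 3 concentrations up to 38.3 uM (primary) or 11 concentrations (follow-up): 16 h compound, 100 nM thapsigargin for 4 h, then extracellular luciferase luminescence.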

The target of assay [15] is Cytochrome P450 3A4 (Homo sapiens) (UniProt P08684). Description: qHTS Assay for Inhibitors and Substrates of Cytochrome P450 3A4 (AID 884). Further: potency means the concentration at half of the fitted maximal effect; nearly all actives have a fitted effect of over 50% in size. The following applies: recombinant CYP3A4, Luciferin-PPXE luminescence; series mostly up to 57.1 µM. Summed up:
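Luminescent readout of luciferin produced by CYP3A4 (20 nM) dealkylation of Luciferin-PPXE, 25 uM (its KM). NADPH-driven reaction ran 60 min at RT after 10 min compound preincubation; data scaled to 57 uM ketoconazole as 100% inhibition.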

Assay [16] concerns the target Cytochrome P450 2D6 (Homo sapiens) (UniProt P10635). The experiment in a line: qHTS Assay for Inhibitors and Substrates of Cytochrome P450 2D6 (AID 891). Further: potency means the concentration at half of the fitted maximal effect; nearly all actives have a fitted effect of over 60% in size. The following applies: recombinant CYP2D6, luciferin-ME EGE luminescence; series mostly up to 57.1 µM. The gist of the method: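 Luminescent read-out of luciferin formed by 5 nM human CYP2D6 demethylating 30 uM Luciferin-ME EGE (Km level) over 60 min at room temperature after NADPH regeneration addition. Data normalized to full inhibition by 1.43 uM quinidine.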

The target of assay [17] is Cytochrome P450 2C19 (Homo sapiens) (UniProt P33261). The experiment in a line: qHTS Assay for Inhibitors and Substrates of Cytochrome P450 2C19 (AID 899). Further: potency means the concentration at half of the fitted maximal effect; nearly all actives have a fitted effect of over 60% in size. The following applies: recombinant CYP2C19, luciferin-H EGE luminescence; series mostly up to 57.1 µM. The gist of the method: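 5 nM human CYP2C19 with 10uM Luciferin-H EGE (at KM) in 50mM KPO4, compound preincubated 10 min at 37C, then NADPH regeneration for 60 min at 37C. Luciferin read by luminescence after detection reagent; normalized to 57uM ketoconazole as full inhibition.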

Cytochrome P450 3A4 (Homo sapiens), sequence (P08684 whole entry, looked up): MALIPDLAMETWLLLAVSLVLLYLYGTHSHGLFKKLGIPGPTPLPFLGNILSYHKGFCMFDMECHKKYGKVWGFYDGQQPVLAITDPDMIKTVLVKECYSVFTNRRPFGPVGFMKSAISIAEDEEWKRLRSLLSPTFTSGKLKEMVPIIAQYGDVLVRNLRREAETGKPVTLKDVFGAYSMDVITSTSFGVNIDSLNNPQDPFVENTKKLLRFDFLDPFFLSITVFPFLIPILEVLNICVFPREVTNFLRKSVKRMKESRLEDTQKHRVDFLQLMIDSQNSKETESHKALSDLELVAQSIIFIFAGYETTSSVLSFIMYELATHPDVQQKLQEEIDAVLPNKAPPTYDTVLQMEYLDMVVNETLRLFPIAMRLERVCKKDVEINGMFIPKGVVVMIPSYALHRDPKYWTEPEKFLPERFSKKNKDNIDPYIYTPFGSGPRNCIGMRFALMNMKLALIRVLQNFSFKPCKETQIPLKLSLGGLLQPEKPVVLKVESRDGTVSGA
Dual specificity protein kinase CLK4 (Homo sapiens), sequence (Q9HAZ1 whole entry, looked up): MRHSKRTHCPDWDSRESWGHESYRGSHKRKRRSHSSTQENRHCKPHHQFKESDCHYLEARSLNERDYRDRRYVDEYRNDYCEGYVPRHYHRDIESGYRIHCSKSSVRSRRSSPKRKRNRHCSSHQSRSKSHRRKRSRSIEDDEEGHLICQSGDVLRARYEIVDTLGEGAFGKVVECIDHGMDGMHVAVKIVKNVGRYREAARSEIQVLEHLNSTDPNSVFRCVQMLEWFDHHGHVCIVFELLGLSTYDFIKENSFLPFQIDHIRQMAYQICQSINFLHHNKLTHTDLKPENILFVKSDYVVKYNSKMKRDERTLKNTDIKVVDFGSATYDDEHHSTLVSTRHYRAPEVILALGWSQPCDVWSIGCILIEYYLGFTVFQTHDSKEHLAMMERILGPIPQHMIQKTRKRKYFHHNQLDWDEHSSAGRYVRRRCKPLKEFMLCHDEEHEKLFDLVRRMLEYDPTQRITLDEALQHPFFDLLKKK
Lysosomal acid glucosylceramidase (Homo sapiens), sequence (P04062 whole entry, looked up): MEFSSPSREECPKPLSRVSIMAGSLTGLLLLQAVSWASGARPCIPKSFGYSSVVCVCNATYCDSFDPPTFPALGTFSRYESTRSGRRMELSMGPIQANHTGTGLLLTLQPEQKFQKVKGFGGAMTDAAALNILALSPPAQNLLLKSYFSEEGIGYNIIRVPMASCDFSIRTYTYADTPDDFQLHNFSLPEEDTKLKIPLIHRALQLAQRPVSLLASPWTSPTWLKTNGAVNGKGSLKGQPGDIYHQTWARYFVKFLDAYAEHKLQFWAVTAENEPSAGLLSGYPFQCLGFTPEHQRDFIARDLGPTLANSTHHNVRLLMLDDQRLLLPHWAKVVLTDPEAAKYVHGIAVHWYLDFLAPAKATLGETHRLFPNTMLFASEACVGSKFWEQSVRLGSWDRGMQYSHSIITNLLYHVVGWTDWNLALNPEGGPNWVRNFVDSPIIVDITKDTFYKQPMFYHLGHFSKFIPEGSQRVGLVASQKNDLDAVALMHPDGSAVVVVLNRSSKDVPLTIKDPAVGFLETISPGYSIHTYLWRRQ
Cytochrome P450 2D6 (Homo sapiens), sequence (P10635 whole entry, looked up): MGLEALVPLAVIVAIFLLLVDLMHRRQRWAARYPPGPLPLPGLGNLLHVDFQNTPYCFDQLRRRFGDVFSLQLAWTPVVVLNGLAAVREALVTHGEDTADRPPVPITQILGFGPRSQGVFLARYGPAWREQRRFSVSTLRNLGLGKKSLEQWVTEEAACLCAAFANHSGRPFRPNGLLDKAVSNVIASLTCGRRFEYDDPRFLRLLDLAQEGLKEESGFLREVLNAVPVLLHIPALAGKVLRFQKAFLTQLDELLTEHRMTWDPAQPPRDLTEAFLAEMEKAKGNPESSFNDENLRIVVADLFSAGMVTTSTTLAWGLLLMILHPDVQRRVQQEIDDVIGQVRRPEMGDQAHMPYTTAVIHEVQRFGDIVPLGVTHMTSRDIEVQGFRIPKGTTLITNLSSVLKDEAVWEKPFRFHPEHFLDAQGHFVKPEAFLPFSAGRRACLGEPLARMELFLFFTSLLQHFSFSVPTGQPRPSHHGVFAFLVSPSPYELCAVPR

`Cc1cnc(CNc2cc(-c3cccc(C#N)c3)ncn2)cn1`: the Potency in assay [1] was over 11.4 µM; in [3], 15.8 µM (active); in [6], over 46 µM; in [7], over 46 µM; in [11] it was 31.6 µM (active); in [12], 35.5 µM (active). The values for the activity change, negative = inhibition in [2] and in assay [4] were 8.07% and 25.8%, respectively. Besides, the activity, negative = inhibition in [5] is 7.04%. Moreover, the Potency entry in assay [8], in assay [9], in assay [10] and in [13] was “inactive” each time. In assay [14], the result was inactive.
As to `FC(F)(F)c1ccccc1-c1nc(NC2CC2)c2ccccc2n1`, the Potency in assay [1] was 6.53 µM (active); in [3], 0.398 µM (active); in assay [6], over 46 µM; in assay [7] it was over 46 µM; in [15], 3.16 µM (active); in assay [11], 14.1 µM (active). Also, the Potency in assay [12] is 14.1 µM (active). Besides, the results for the activity change, negative = inhibition in assay [2] and in [4] were 3.67% and 8.57%, respectively. Moreover, the activity, negative = inhibition in [5] was 8.2%. Besides, the Potency entry in [8], in assay [10] and in assay [13] was “inactive” in each case. The result in assay [14] was inactive.
Take `COc1ncc2nc(-c3ccc(F)cc3)c(=O)n(Cc3cccs3)c2n1`: the Potency is over 11.4 µM in [1], over 9.22 µM in assay [6] and over 46 µM in assay [7]. In addition, the activity change, negative = inhibition was -5.24% in assay [2] and -1.45% in [4]. In addition, the activity, negative = inhibition in assay [5] is -28.5%. The Potency result in assay [8], in assay [9], in [11], in assay [12] and in assay [13] was “inactive” in each case. Also, the result in [14] was inactive.
In the case of `CS(=O)(=O)Nc1cccc(-c2nc(NCc3ccccc3)c3ccccc3n2)c1`, the Potency in assay [1] was over 11.4 µM; in assay [3], 2.51 µM (active); in assay [6], over 46 µM; in [7], over 46 µM; in assay [15], 3.16 µM (active); in [11], 31.6 µM (active). Also, the Potency in assay [12] is 28.2 µM (active). In addition, the values for the activity change, negative = inhibition in assay [2] and in assay [4] were -10.8% and 7.92%, respectively. In addition, the activity, negative = inhibition in assay [5] is -10.7%. Also, the Potency entry in assay [8], in assay [10] and in [13] was “inactive” each time. In [14], the outcome was inactive.
On to `COc1ccc(CNc2ncncc2-c2cccc(C#N)c2)c(OC)c1`, for which the Potency was over 11.4 µM in assay [1]; 7.94 µM (active) in assay [3]; over 46 µM in assay [6]; over 46 µM in [7]; 0.316 µM (active) in [15]; 5.01 µM (active) in [16]. For the same compound, the Potency in assay [17] was 5.01 µM (active); in assay [11] it was 28.2 µM (active); in [12], 35.5 µM (active). Also, the activity change, negative = inhibition in assay [2] was -5.26%; in [4], 13.9%. For the same compound, the activity, negative = inhibition in assay [5] is 8.97%. Also, the Potency entry in [8], in assay [10] and in assay [13] was “inactive” throughout. Further, in [14], the outcome was inactive.
